Experimental findings from ChEMBL document CHEMBL4296182, “CO-ADD screening of NIH NCI Diversity Set V” are described below.

For part of these data: Entries with a potency or affinity are not part of this list.

One test deals with Staphylococcus aureus. Description: Antibacterial activity against Staphylococcus aureus MRSA ATCC 43300 (CO-ADD:GP_020); MIC in CAMBH media using NBS plates, by Resazurin F(560/590). The conditions noted are these: Concentration 20 uM, ASSAY_TEST Inhibition of Bacterial Growth, detection method Resazurin, Fluorescence (ex560/em590), MEDIA CAMHB, plate type 384well, CORNING #3640, time 18 hr. The format is functional.

The test system of another test is Acinetobacter baumannii. Description: Antibacterial activity against Acinetobacter baumannii ATCC 19606 (CO-ADD:GN_034); MIC in CAMBH media using NBS plates, by Resazurin F(560/590). It counts as functional. The following applies: Concentration 20 uM, ASSAY_TEST Inhibition of Bacterial Growth, detection method Resazurin, Fluorescence (ex560/em590), MEDIA CAMHB, plate type 384well, CORNING #3640, time 18 hr.

The next test deals with Escherichia coli. Nature of the test: Antibacterial activity against Escherichia coli ATCC 25922 (CO-ADD:GN_001); MIC in CAMBH media using NBS plates, by Resazurin F(560/590). It counts as functional. The following applies: Concentration 20 uM, ASSAY_TEST Inhibition of Bacterial Growth, detection method Resazurin, Fluorescence (ex560/em590), MEDIA CAMHB, plate type 384well, CORNING #3640, time 18 hr.

The test system of the next test is Klebsiella pneumoniae. The conditions noted are these: Concentration 20 uM; ASSAY_TEST Inhibition of Bacterial Growth; detection method Absorption (OD600); MEDIA CAMHB; plate type 384well; NBS; CORNING #3640; time 18 hr.
The test system of another test is Candida albicans. The following applies: 20 µM.
A further test concerns Cryptococcus neoformans. The following applies: Concentration 20 uM; ASSAY_TEST Inhibition of Fungal Growth; detection method Resazurin; Absorption (OD600-OD570); plate type 384well; NBS; CORNING #3640.

Take `Cc1nc(N)nc(Cl)c1CCC1OCCO1`: the Inhibition with Staphylococcus aureus is 7.04%; with Acinetobacter baumannii, -8.91%; with Escherichia coli, 8.75%; in the test on Klebsiella pneumoniae, 6.29%; with Candida albicans, 2.66%; in the test with Cryptococcus neoformans, -6.74%.

Take `O=C(Nc1cccc([N+](=O)[O-])c1)c1ccc2ccccc2c1O`: the Inhibition in the test on Staphylococcus aureus is 0.95%; in the test on Acinetobacter baumannii, -11.75%; in the test with Escherichia coli, 6.76%; with Klebsiella pneumoniae, 12.38%; in the test on Candida albicans, 3.5%; in the test with Cryptococcus neoformans, 4.47%.

Take `O=C(c1ccccc1)C1C(c2ccccc2)C1[N+](=O)[O-]` (stereo not given): the Inhibition in the test on Staphylococcus aureus was 0.24%; with Acinetobacter baumannii, 5.31%; in the test on Escherichia coli it was -7.09%; in the test with Klebsiella pneumoniae, 8.34%; in the test on Candida albicans, 7.18%; in the test with Cryptococcus neoformans it was -2.68%.

Take `CCCCOc1ccc(OC(=O)Nc2cc(Cl)ccc2OC)cc1`: the Inhibition is 13.88% in the test with Staphylococcus aureus; 6.78% in the test with Acinetobacter baumannii; 2.93% with Escherichia coli; 11.91% in the test on Klebsiella pneumoniae; 0.59% with Candida albicans; -2.51% in the test on Cryptococcus neoformans.

Take `COc1ccccc1N=NNc1ccccc1OC`: the Inhibition in the test on Staphylococcus aureus was 15.47%; in the test with Acinetobacter baumannii, -0.02%; in the test with Escherichia coli, 3.88%; in the test with Klebsiella pneumoniae, 9.87%; with Candida albicans, 2.77%; in the test with Cryptococcus neoformans, -8.49%.

For the molecule `OC(COc1ccc(Cl)cc1)CN1CCN(c2cccc(Cl)c2)CC1` (stereo not given), the Inhibition in the test on Staphylococcus aureus was 15.95%; with Acinetobacter baumannii, -3.41%; in the test on Escherichia coli, 10.45%; with Klebsiella pneumoniae it was 10.9%; in the test with Candida albicans, -0.89%; in the test with Cryptococcus neoformans, -14.11%.

For the molecule `Nc1cc(-c2ccccc2)ccc1O`, the Inhibition with Staphylococcus aureus is 13.15%; in the test on Acinetobacter baumannii, -7.9%; in the test on Escherichia coli, 6.67%; with Klebsiella pneumoniae it was 17.45%; in the test on Candida albicans it was 4.12%; in the test with Cryptococcus neoformans it was -0.33%.

Regarding `O=[N+]([O-])/C=C/c1cc2ccccc2[nH]1`, the Inhibition was 0.82% in the test with Staphylococcus aureus; -9.9% in the test on Acinetobacter baumannii; 9.79% with Escherichia coli; 7.79% with Klebsiella pneumoniae; 46.8% in the test on Candida albicans; -1.09% with Cryptococcus neoformans.

As for `COc1ccc([N+](=O)[O-])cc1NC(=O)N(C)Cc1ccco1`, the Inhibition in the test with Staphylococcus aureus was 9.28%; in the test on Acinetobacter baumannii it was 17.46%; in the test on Escherichia coli, 6.67%; in the test on Klebsiella pneumoniae it was 14.11%; in the test on Candida albicans, -1.23%; with Cryptococcus neoformans it was -10.86%.

Take `Cc1nc(Nc2ccc(F)cc2)nc(Nc2ccc(F)cc2)c1[N+](=O)[O-]`: the Inhibition with Staphylococcus aureus was 16.01%; with Acinetobacter baumannii, 5.04%; in the test on Escherichia coli, 5.3%; in the test with Klebsiella pneumoniae it was 11.05%; in the test with Candida albicans, -2.79%; in the test with Cryptococcus neoformans, 0.25%.

`Nn1c(Cc2ccccc2)nnc1Cc1ccccc1`: the Inhibition in the test with Staphylococcus aureus is 7.31%; in the test on Acinetobacter baumannii it was 16.12%; in the test with Escherichia coli it was -0.96%; in the test on Klebsiella pneumoniae it was 11.84%; with Candida albicans, 2.51%; with Cryptococcus neoformans, -5.12%.

In the case of `CN(c1cccnc1)c1[nH]cnc2nncc1-2`, the Inhibition was -13.03% in the test with Staphylococcus aureus; -4.86% in the test on Acinetobacter baumannii; -0.96% with Escherichia coli; -0.91% in the test on Klebsiella pneumoniae; 0.07% in the test with Candida albicans; -5.56% in the test on Cryptococcus neoformans.

Regarding `CN(C)S(=O)(=O)Nc1cccc(Br)c1`, the Inhibition is 1.46% in the test on Staphylococcus aureus; -10.63% in the test with Acinetobacter baumannii; 3.48% in the test on Escherichia coli; 2.53% in the test on Klebsiella pneumoniae; 4.88% in the test with Candida albicans; 43.58% in the test on Cryptococcus neoformans.

On to `Nc1ccc(C(=O)Oc2ccc([N+](=O)[O-])cc2)cc1`, for which the Inhibition in the test with Staphylococcus aureus is 12.07%; with Acinetobacter baumannii, 4.99%; in the test with Escherichia coli it was 4.45%; in the test with Klebsiella pneumoniae, 11.91%; with Candida albicans, 3.13%; in the test on Cryptococcus neoformans, -14.05%.

In the case of `CC(=O)Nc1cccc(NC(C)=O)n1`, the Inhibition is 23.71% with Staphylococcus aureus; -5.95% in the test with Acinetobacter baumannii; 17.6% with Escherichia coli; 13.05% in the test on Klebsiella pneumoniae; -2.4% in the test with Candida albicans; -1.6% in the test with Cryptococcus neoformans.

With `CC1(C)OC2CC(=O)OCC23C1CC(=O)C1(C)C3CCC2(C)C(c3ccoc3)OC(=O)C3OC321` (stereo not given), the Inhibition in the test on Staphylococcus aureus was 21.22%; in the test on Acinetobacter baumannii, -6.97%; in the test with Escherichia coli it was 8.41%; in the test on Klebsiella pneumoniae, 8.88%; in the test on Candida albicans it was 0.13%; in the test with Cryptococcus neoformans, -7.86%.

For the molecule `COc1ccccc1C1OC2=Nc3cc([N+](=O)[O-])ccc3NC2=C1O` (stereo not given), the Inhibition is 8.5% in the test with Staphylococcus aureus; -1.62% with Acinetobacter baumannii; 2.79% with Escherichia coli; 1.15% with Klebsiella pneumoniae; 0.19% in the test with Candida albicans; -4.37% with Cryptococcus neoformans.

For the molecule `NNC(=O)CNc1cccc(Br)c1`, the Inhibition with Staphylococcus aureus is 11.03%; with Acinetobacter baumannii, 1.39%; in the test on Escherichia coli it was 7.55%; in the test with Klebsiella pneumoniae, 8.17%; in the test with Candida albicans, 1.56%; in the test with Cryptococcus neoformans, -4.46%.

As for `CCOC(=O)N1CCN(Cc2c(O)ccc3ccccc23)CC1`, the Inhibition in the test with Staphylococcus aureus was 1.46%; in the test with Acinetobacter baumannii, -8.59%; in the test with Escherichia coli, 8.73%; with Klebsiella pneumoniae it was 12.37%; in the test on Candida albicans, 3.24%; in the test with Cryptococcus neoformans, -5.96%.

For `NC(=O)Nc1n[nH]c(-c2ccccc2)n1`, the Inhibition is -5.91% in the test on Staphylococcus aureus; -11.11% with Acinetobacter baumannii; -7.81% in the test on Escherichia coli; 2.72% in the test on Klebsiella pneumoniae; 1.88% in the test with Candida albicans; 1.04% with Cryptococcus neoformans.

Consider `O=C(Nc1cc(-c2ccccc2)[nH]n1)c1ccc(Cl)cc1`, for which the Inhibition in the test with Staphylococcus aureus was 11.18%; in the test with Acinetobacter baumannii it was -15.73%; in the test on Escherichia coli, 6.31%; in the test on Klebsiella pneumoniae, 6.21%; with Candida albicans, 8.34%; with Cryptococcus neoformans, -8.44%.

For the molecule `COc1cc2c(cc1OC)C(C1(O)CCCCC1)NCC2` (stereo not given), the Inhibition with Staphylococcus aureus is 18.67%; in the test on Acinetobacter baumannii, -1.81%; in the test on Escherichia coli it was 15.36%; in the test on Klebsiella pneumoniae it was -0.68%; in the test on Candida albicans, -2.01%; with Cryptococcus neoformans, -12.78%.

For the molecule `Cc1cc(O)cc2c1[C@H]1CC[C@]3(C)C(=O)CC[C@H]3[C@@H]1C=C2`, the Inhibition with Staphylococcus aureus was 24.45%; in the test on Acinetobacter baumannii it was 13.8%; in the test with Escherichia coli, 29.29%; in the test on Klebsiella pneumoniae, -0.57%; in the test on Candida albicans, 12.1%; with Cryptococcus neoformans, -1.77%.

Take `O=C(c1ccccc1)c1ccc[nH]1`: the Inhibition in the test with Staphylococcus aureus is -0.8%; in the test with Acinetobacter baumannii, -3.74%; in the test on Escherichia coli, -15.34%; in the test on Klebsiella pneumoniae, 11.78%; in the test with Candida albicans it was 2.09%; in the test with Cryptococcus neoformans, 18.91%.

With `O=C(O)/C=C/C(=O)N1Cc2cc3ccccc3nc2C1`, the Inhibition in the test on Staphylococcus aureus was 3.21%; in the test on Acinetobacter baumannii it was -0.11%; in the test on Escherichia coli it was -4.23%; in the test on Klebsiella pneumoniae, 9.8%; with Candida albicans, 1.99%; with Cryptococcus neoformans, -3.38%.
